Records with an inconclusive call do not appear. Calls of active or inactive are those of the source. Rule for the calls: active = hit-call score of the fitted dose curve at least 0.9, where 1 is the maximum; inconclusive = response in the unintended direction; inactive = score below 0.9.

This assay is described as follows: ACEA_ER_80hr: ACEA Biosciences xCELLigence Real-Time Cell Analysis on Estrogen Receptor Agonism for Proliferation (AID 2282667). As to conditions: T47D proliferation, impedance (xCELLigence), 80 h. The method, boiled down: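 Real-time electrical impedance tracked growth of the human breast line T47D, with the 80 h post-dosing value used. Dosing spanned eight 1:4 steps down from a 100 uM final top concentration, run in duplicate.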
Regarding `COP(=O)(OC)OC`, the outcome was inactive.

Regarding `CNC`, the result was inactive.

As to `C=CC(=O)N(C)C`, the call was inactive.

For `O=[N+]([O-])c1c(Cl)c(Cl)cc(Cl)c1Cl`, the compound was classed as inactive.

In the case of `Cc1ccccc1C(=O)Nc1cccc(OC(C)C)c1`, the outcome was inactive.

As for `Cc1ccc(N)cc1Cl`, the result was inactive.

`O=CC=O`: the result was inactive.

On to `COC(=O)Cc1ccccc1`, for which the compound was classed as inactive.

In the case of `N#CCCO`, the outcome was inactive.

As to `N#CN=C(N)N`, the compound was classed as inactive.

Consider `CCOC(=O)Nc1cccc(OC(=O)Nc2ccccc2)c1`, for which the compound was called inactive.

In the case of `O=C(c1ccccc1)C(Cl)Cl`, the outcome was inactive.

For `CCC(=O)c1ccccc1`, the call was inactive.

On to `CCN(CC)C(=O)Cl`, for which the compound was classed as inactive.

For the compound `Clc1ccc(C2(Cn3cncn3)CC(Br)CO2)c(Cl)c1` (stereo not drawn), the outcome was inactive.

`O=C1CCCN1`: the outcome was inactive.

As to `Nc1ncc([N+](=O)[O-])s1`, the compound was called inactive.

Consider `C(=NC1CCCCC1)=NC1CCCCC1`, for which the result was inactive.

As for `COc1cccc(C=O)c1`, the compound was called inactive.

On to `COc1ccc(C=O)cc1`, for which the compound was called inactive.

As to `Oc1c(I)cc(I)cc1I`, the call was inactive.

For the compound `CCCCCCCCCl`, the compound was called inactive.

Usually AC50 stands for the concentration at which the activity in the assay is half-maximal. `CCCCCCCCCCCCCCCC[n+]1ccccc1`: the AC50 is 81 nM (active).

As to `COc1ccc(C(O)(c2cncnc2)C2CC2)cc1` (stereo not drawn), the compound was classed as inactive.

As to `CC(=[OH+])/C=C(/C)[O-].CC(=[OH+])/C=C(/C)[O-].CC(=[OH+])/C=C(/C)[O-].[Al]`, the compound was classed as inactive.

On to `CC(C)(c1ccc(OCC2CO2)cc1)c1ccc(OCC2CO2)cc1` (stereo not drawn), for which the compound was called inactive.

For `CC(C)c1ccc(CO)cc1`, the compound was classed as inactive.

Turning to `CC(C#N)CCC#N` (stereo not drawn), the compound was classed as inactive.

`CN(C)P(=O)(N(C)C)N(C)C`: the result was inactive.

For `OCC(O)CCl` (stereo not drawn), the result was inactive.

As to `N#Cc1ccccn1`, the compound was called inactive.

As to `CCCCOCCOC(C)=O`, the result was inactive.

For the compound `Nc1ccc(Cl)cc1C(=O)c1ccccc1`, the result was inactive.

The values above are taken from PubChem BioAssay (EPA / NIEHS).
